In PubChem BioAssay AID1445 (SRMLSC, 2008) one finds inhibition data, which are given here for 94 compounds.

By inhibition is commonly meant the drop in the measured response relative to a control, in per cent.

SMILES strings stand for the structures. The whole screen tested about 220,000 compounds, of which about 910 (0.41%) were called active. The entries come from a sample that favours actives as a whole. Results with a measured potency or affinity are listed apart. Values without a mark were called inactive.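 The calls were made as follows: active = primary inhibition above the hit cutoff, then over 50% inhibition at one or more dose response concentrations (cut at about 23% in these data, passing the limit was not always enough); inconclusive = conflicting primary data, or primary hits not chosen for dose response; inactive = low primary inhibition, or under 50% at every dose.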

Sequence of Aminopeptidase N (Plasmodium falciparum (isolate 3D7)) (O96935 whole entry, looked up): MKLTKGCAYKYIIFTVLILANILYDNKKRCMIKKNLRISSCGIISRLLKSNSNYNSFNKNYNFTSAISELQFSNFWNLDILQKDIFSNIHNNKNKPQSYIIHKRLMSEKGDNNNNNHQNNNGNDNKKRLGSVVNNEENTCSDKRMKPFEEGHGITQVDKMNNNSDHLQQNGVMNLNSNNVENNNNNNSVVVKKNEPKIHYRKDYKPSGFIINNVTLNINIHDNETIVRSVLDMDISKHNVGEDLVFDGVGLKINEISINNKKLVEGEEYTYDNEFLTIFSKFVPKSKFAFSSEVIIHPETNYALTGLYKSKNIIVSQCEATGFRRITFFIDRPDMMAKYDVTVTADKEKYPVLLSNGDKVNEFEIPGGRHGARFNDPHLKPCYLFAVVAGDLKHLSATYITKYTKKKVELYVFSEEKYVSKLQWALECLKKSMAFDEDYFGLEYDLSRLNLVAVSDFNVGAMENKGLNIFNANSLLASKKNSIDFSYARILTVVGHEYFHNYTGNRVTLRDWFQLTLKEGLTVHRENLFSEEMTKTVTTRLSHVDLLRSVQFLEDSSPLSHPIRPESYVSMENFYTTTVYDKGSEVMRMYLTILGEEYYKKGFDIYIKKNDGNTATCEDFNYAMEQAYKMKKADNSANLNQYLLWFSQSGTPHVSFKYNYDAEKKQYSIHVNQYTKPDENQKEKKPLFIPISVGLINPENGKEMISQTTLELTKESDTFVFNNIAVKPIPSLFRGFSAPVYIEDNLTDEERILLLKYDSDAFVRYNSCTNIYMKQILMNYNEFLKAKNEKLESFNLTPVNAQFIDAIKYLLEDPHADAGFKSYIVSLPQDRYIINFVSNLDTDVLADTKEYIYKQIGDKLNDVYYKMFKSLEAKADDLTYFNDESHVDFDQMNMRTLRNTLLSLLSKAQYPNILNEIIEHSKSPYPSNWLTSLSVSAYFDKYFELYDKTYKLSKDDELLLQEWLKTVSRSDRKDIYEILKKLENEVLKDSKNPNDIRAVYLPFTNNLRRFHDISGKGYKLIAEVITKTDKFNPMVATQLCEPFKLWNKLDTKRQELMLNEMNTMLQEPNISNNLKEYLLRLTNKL

This test addresses Aminopeptidase N (Plasmodium falciparum (isolate 3D7)) (UniProt O96935). As to the kind of experiment: P. falciparum M1AAP inhibitors, biochemical, fluorogenic H-Leu-NHMec substrate, 1536-well (AID 1445).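 Also: plate controls were DMSO full reaction for no effect and no enzyme background for full effect.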 To be noted: recombinant M1AAP, H-Leu-NHMec fluorogenic kinetic assay; at 30 µM, stronger effect = higher value unless noted.
For `Cc1nn2c(=O)c(NC(=O)c3ccc(F)cc3)cnc2s1`, the inhibition was 6.66%. With `Cc1cc(C)c(S(=O)(=O)NCC(=O)O)cc1C`, the inhibition is -7.15%.

For the compound `Cc1ccc(-n2c(N)c(C(=O)N3CCOCC3)sc2=S)cc1`, the inhibition is -1.83%. For `CCOC(=O)c1ccc2[nH]c3c(c2c1)CCCC3O` (centres undefined), the inhibition was 0.31%. For the compound `O=C(O)c1ccccc1Nc1ccc(OC(F)F)cc1`, the inhibition was 2.47%. On to `O=C(COc1ccccc1)NNC(=O)COc1ccc([N+](=O)[O-])cc1`, for which the inhibition was 0.69%. As for `Cc1nc(-c2cccc(NS(=O)(=O)c3ccccc3)c2)cs1`, the inhibition is 12.7%.

For the compound `O=c1nc2n(c3ccc(Br)cc13)CCS2`, the inhibition was 1.45%. `Cc1cc(C)n2cc(CSc3ccc(Br)cc3)nc2n1`: the inhibition was -0.36%. The value for `O=C(O)CCCC(=O)N1N=C(c2ccccc2)CC1c1cccs1` (centres undefined) was -2.7%. For `N#Cc1c(N)sc(=S)c2c1CCCCC2`, the inhibition was 23.8% (active). In the case of `CCn1c2ccccc2c2nnc(SCC(=O)Nc3c(C)n(C)n(-c4ccccc4)c3=O)nc21`, the inhibition is 0.94%.

With `CCOc1cc(CNc2ccc(O)cc2)cc(Br)c1OCc1ccccc1F`, the inhibition was 25.5% (active).

For `S=C(NC1CC1)N1CCN(c2ccc(Cl)cc2)CC1`, the inhibition was -2.34%.

Regarding `CC1(C)CC(=O)c2c(oc3ccc(NS(=O)(=O)c4cccc5cccnc45)cc23)C1`, the inhibition is 3.99%.

With `Nc1ncc(Br)cc1S(=O)(=O)NCCC(=O)Nc1cccc(Cl)c1`, the inhibition was 0.42%. With `Cc1ccc2c(c1)sc1ncc(NC(=O)c3ccc(F)cc3)c(=O)n12`, the inhibition is -0.5%. The value for `O=C(Nc1ccc(-n2ccnc2P(=O)(O)c2ccccc2)cc1)c1ccccc1Cl` was 75.1% (active).

In the case of `Cc1cccc(-n2cc(CNCCc3nc(C)cc(C)n3)c(-c3cccc(F)c3)n2)c1`, the inhibition was 0.33%. Consider `CCC(=O)N1CCN(C(C)=O)C1c1ccccc1` (centres undefined), for which the inhibition was -1.61%. Turning to `CCOc1cc(/C=C2\SC(=O)N=C2N)ccc1O`, the inhibition is 22%. As for `COC(=O)C1=C(N)Oc2cc(C)n(CC3CCCO3)c(=O)c2C1c1ccc(Cl)cc1` (centres undefined), the inhibition is 10.9%.

As for `Cc1ccc(-c2nc3cc(N)ccc3o2)cc1`, the inhibition is 6.2%. Regarding `O=C(NC(=S)NC1C2CC3CC(C2)CC1C3)C12CC3CC(CC(C3)C1)C2` (centres undefined), the inhibition was 5.47%. Consider `O=C(Cc1cccs1)NCc1ccccc1`, for which the inhibition was 3.77%. Take `O=C(c1cccc(Oc2c(Cl)cccc2[N+](=O)[O-])c1)N1CCCCC1`: the inhibition is 4.82%. Take `O=C(N/N=C\c1ccc(O)c([N+](=O)[O-])c1)C1COc2ccccc2O1` (centres undefined): the inhibition is 21.5%. Regarding `CCOC(=O)C(=O)c1c(-c2ccc(C)cc2)nc2ccccn12`, the inhibition was 10.6%. As to `COC(=O)C1=C(Nc2ccc(C)cc2)C=C(C)C(C(=O)OC)C1c1ccc(OC)cc1` (centres undefined), the inhibition is -4%. Regarding `CC(NC(=O)CN(C1CCCCC1)S(C)(=O)=O)c1ccccc1` (centres undefined), the inhibition was 2.9%. The value for `O=C(NCCc1ccccc1)C1CCCN(C(=O)NC2CCCCC2)C1` (centres undefined) was 28.2% (active); that for `CN(C)CCNc1oc(/C=C/c2ccccc2)nc1C#N` was 20.7%; that for `CCn1cc(C(=O)O)c(=O)c2cc(F)c(N/N=C/c3ccccc3[N+](=O)[O-])cc21` was -4.53%. As to `Cc1nc2ccccc2c2oc(C(=O)N3CCN(C4CCCCC4)CC3)cc12`, the inhibition was 0.64%. `CN(Cc1c(F)cccc1Cl)c1ccc(S(=O)(=O)N2CCOCC2)cn1`: the inhibition is -2.07%. Regarding `CCOC(=O)N(CC)OC(=O)Nc1ccc(Cl)cc1`, the inhibition was 2.39%. For the compound `O=C(Nc1ccc2c(c1)OCCO2)c1c(F)c(F)c(F)c(F)c1F`, the inhibition is 10.6%. As for `CC(=NCc1ccncc1)C1=C(O)c2ccccc2C1=O`, the inhibition was 23.6% (active).

Consider `COc1ccc(NS(=O)(=O)c2cccc(C(=O)N/N=C/c3ccc(O)cc3)c2)cc1`, for which the inhibition was 7.62%.

In the case of `CC1CCCCN1C(=O)c1cc2nc(-c3ccccc3)cc(-c3ccccc3)n2n1` (centres undefined), the inhibition was 2.04%. With `O=C1CNC(=O)/C1=C\N1CCN(C(c2ccccc2)c2ccccc2)CC1`, the inhibition is 10.1%.

Regarding `C=CCn1c(COc2ccccc2)nnc1SC(C)C(=O)N/N=C/c1cc(Cl)ccc1O` (centres undefined), the inhibition was 46.5% (active). On to `Cc1ccc(-c2cc(-c3ccccc3)c3c(N)c(S(C)(=O)=O)sc3n2)cc1`, for which the inhibition is 14.5%.

For `Cc1ccc(C(=O)Nc2nc(=O)n(C(=O)c3ccccc3C)s2)cc1`, the inhibition is 4.83%. In the case of `CCOC(=O)c1c(C)oc2ccc(NS(=O)(=O)c3ccc(C(=O)O)cc3)cc12`, the inhibition is 10.2%.

For the compound `CCC(C)(C)NC(=O)CN(Cc1ccccc1Cl)C(=O)CCC(=O)Nc1cc(C)ccn1`, the inhibition is 1.69%.

Turning to `CCN1C(=O)C2(C(C(=O)c3cc4ccccc4o3)=C(O)C(=O)N2CCCN2CCOCC2)c2ccccc21` (centres undefined), the inhibition is 2.91%. `CCN(CC)S(=O)(=O)c1cccc(C(=O)Nc2cccnc2)c1`: the inhibition is -0.19%. To `COc1cc(/C=C2\SC(=S)N(NS(=O)(=O)c3ccccc3)C2=O)cc(OC)c1OC` belongs 20%. Regarding `O=C1OC(/C(=C\Nc2ccccc2)[N+](=O)[O-])c2ccccc21` (centres undefined), the inhibition was 7.21%.

With `CN(C)S(=O)(=O)c1ccc(C(=O)OCCn2cnc3c2c(=O)n(C)c(=O)n3C)cc1`, the inhibition was -2.31%. For the compound `COC(=O)c1ccccc1NC(=O)CNC(=O)c1ccco1`, the inhibition was 7.08%. The value for `C=CCC(=O)N1CCCC(CCC(=O)NCc2ccccc2F)C1` (centres undefined) was 9.17%; that for `O=S(=O)(Nc1nc2ccc(S(=O)(=O)N3CCCCC3)cc2s1)c1ccccc1` was 23.2%. Take `O=C(Nc1cccc(S(=O)(=O)N2CCCCC2)c1)c1ccccc1NS(=O)(=O)c1ccc(F)cc1`: the inhibition was 11.5%. On to `O=C1Nc2ccccc2N(O)N1c1ccc(S(=O)(=O)Nc2ccccn2)cc1`, for which the inhibition was 5.82%. On to `Cc1cccc(N(CC(=O)NC(C)(C)C)C(=O)CS(=O)CC(=O)Nc2ccc3c(c2)OCO3)c1` (centres undefined), for which the inhibition was 3.73%.

As to `CC1=NN(c2ccccc2)C(=O)C1C=Nc1ccc(N(C)C)cc1` (centres undefined), the inhibition is 12.8%. To `CSc1cccc(-n2cc(-c3ccc4c(c3)OCO4)[nH]c2=O)c1` belongs 25.8% (active); to `CNc1oc(-c2ccc(C)cc2)nc1P(=O)(c1ccccc1)c1ccccc1`, -2.06%. Regarding `O=C(CCC(=O)Nc1ccc(Br)cc1)N/N=C/c1cc([N+](=O)[O-])ccc1O`, the inhibition is 13.8%.

Consider `Cc1ccc(-n2c(C)nc3c(cnn3-c3ccc(C)c(C)c3)c2=O)cc1C`, for which the inhibition is 2.27%. The value for `Clc1cccc(NC2=NCCC2)c1` was 0.77%. As to `O=c1c2ccccc2nc(-c2cccc(Cl)c2)n1O`, the inhibition was 26.1% (active).

With `Cc1cccc2cc(COC(=O)C(C)(C)C)c(=O)[nH]c12`, the inhibition was 4.55%.

In the case of `O=C(Cc1ccccc1)NS(=O)(=O)c1ccc(N=NN2CCOCC2)cc1`, the inhibition was 12.9%. For `O=C(Cc1ccccc1)Nn1c(-c2ccccc2)nc2ccccc2c1=O`, the inhibition was 3.49%.

Consider `Cc1ccc(C(=O)c2coc3ccc(O)c(Cl)c23)cc1`, for which the inhibition was 2.57%. As to `O=C(C1CCCCC1)N1CCCn2c1nc1ccccc12`, the inhibition is 26.8% (active).

Consider `NS(=O)(=O)c1ccc(CCn2c(=S)[nH]c3ccc(F)cc3c2=O)cc1`, for which the inhibition is -3.16%. For `COc1cccc(OC)c1NC(=O)CN1CCC(NC(=O)c2cccc(F)c2)CC1`, the inhibition was 20.7%. As for `O=C(NCc1ccc2c(c1)OCO2)C1CCCN(S(=O)(=O)c2cccs2)C1` (centres undefined), the inhibition is 24.9% (active).

In the case of `CN(C1CCCCC1)S(=O)(=O)c1ccccc1`, the inhibition was -1.57%. Turning to `CCOC(=O)c1[nH]c2ccc(OC)cc2c1NC(=O)c1cccc(OC)c1`, the inhibition was 3.82%.

With `O=C(CCC1CCCN(C(=O)c2ccncc2)C1)NCc1ccc(F)c(F)c1` (centres undefined), the inhibition was 1.64%. To `COc1ccc(NC(=O)C2CCCN2C(=O)Nc2cccc(F)c2)cc1` (centres undefined) belongs 6.92%; to `O=C(Cc1cccs1)Nn1c(Cc2cccs2)nc2ccccc2c1=O`, 10.8%; to `Cc1ccc(CNC(=O)CSc2nc3ccsc3c(=O)n2Cc2ccc(C(=O)O)cc2)cc1`, 33.8%. To `CCOC(=O)CSCc1nc(-c2ccc(Cl)cc2)oc1C` belongs -0.93%; to `CCOC(=O)N1CCN(c2c(N3CCN(c4ccccc4F)CC3)c(=O)c2=O)CC1`, 3.17%; to `COC(=O)C1=C(N)Oc2cc(C)n(C)c(=O)c2C1c1ccc(Cl)cc1` (centres undefined), -1.12%. To `Cc1cc(C(C)(C)C)ccc1OCCN1CCCC1` belongs 8.65%. For `Cc1cc([N+](=O)[O-])ccc1NC(=S)NC(=O)Cc1ccccc1`, the inhibition was 23.7% (active). For the compound `Cc1ccc(N/C=C2/Sc3ccccc3NC2=O)cc1`, the inhibition is -2.38%. As to `CCCN=C(C)C1=C(O)c2ccccc2C1=O`, the inhibition is 3.71%. The value for `N=c1sccn1CC(=O)Nc1ccc(S(=O)(=O)N2CCOCC2)cc1` was -2.17%; that for `Cc1ccc(S(=O)(=O)c2c(N)n(Cc3ccco3)c3nc4ccccc4nc23)cc1` was 24.7% (active); that for `N=C1S/C(=C\c2ccco2)C(=O)N1c1ccc2c(c1)OCO2` was 10%. The value for `Cc1nc2c(c3c1[nH]c1ccccc13)C(O)CC(C)(C)C2` (centres undefined) was 22.4%; that for `Cc1ccc(NC(=O)NC2=NN(c3ccccc3)C(=O)/C2=C2/CCCN2C)cc1` was 8.56%. Take `COc1ccc(C2OC(=O)C(C)(C)C(=O)C2(C)C)cc1OC` (centres undefined): the inhibition is -0.38%. Take `CCC1=NN2C(=N)/C(=C\c3cccn3-c3cccc(Cl)c3)C(=O)N=C2S1`: the inhibition was 7.8%.

Take `COc1cc(/C=C(\C#N)c2nc3ccc(C)cc3[nH]2)c([N+](=O)[O-])cc1OC`: the inhibition was 14.8%. The value for `CCCCCc1nc2sc3c(c2c(=O)n1NC(=O)c1ccc([N+](=O)[O-])cc1)CC(C)(C)OC3` was 4.81%.
